Bioassay records from PubChem.
ASM inhibitor – human S-ASM enzyme inhibition; P17405; placental ASM, HMU-PC fluorogenic substrate, 60 min; Potency, µM (doses to about 57.5 µM), inactives show top-dose activity change, negative = inhibition, usual class: inhibitors; 0.006% of 340,000 active
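Human placenta-derived ASM enzyme was preincubated with compound for 10 minutes at room temperature, then given fluorogenic substrate HMU-PC0 (9 uM final) for 60 minutes at 37 °C; a pH 10 stop preceded fluorescence reading at Ex 386/Em 447 nm.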
TDP1 inh – TDP1 (human) enzyme inhibition. Potency, µM (top dose mostly 130 µM), for the others: at the top dose activity change, negative = inhibition, most hits filed as inhibitors. Q9NUW8. AID 485290. recombinant TDP1, AlphaScreen DNA substrate cleavage. 0.28% of 350,000 active; also: % is scaled to controls: 0 for no effect and ±100 for the full control effect; nearly all actives have a fitted effect of over 40% in size
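Compounds were preincubated with Tdp1 (1 nM final) for 15 min at room temperature before substrate (15 nM final) started a 5 min reaction; beads (10 ug/ml final) were then added for 10 min before AlphaScreen detection.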
Pin1 inh – human Pin1 inhibition. Q13526. Pin1 FP peptide displacement, HiFluor488, 10 min. Potency, µM (doses to about 115 µM), for inactives: top-dose activity, negative = inhibition, usual class: inhibitors. 0.009% of 390,000 active. AID 504891; active = well fitted inhibition curve with a large enough effect in the polarisation, with a control signal flat, not every such curve was filed as active; inconclusive = small, poorly fitted or top-dose-only effect, or effect the other way, or a change in a side signal; inactive = no such curve, though single readings can be large or run the other way; the % refers to the polarisation; also: % is scaled to controls: 0 for no effect and ±100 for the full control effect
Target sequence (Q13526 whole entry, looked up): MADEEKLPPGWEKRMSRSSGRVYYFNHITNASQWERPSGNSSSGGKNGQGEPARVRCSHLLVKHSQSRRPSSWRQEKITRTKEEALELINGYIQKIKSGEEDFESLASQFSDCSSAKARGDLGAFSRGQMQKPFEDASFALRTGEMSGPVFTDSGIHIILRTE
VDR inh – vitamin D3 receptor (human) inhibition. P11473. VDR-SRC2-3 peptide fluorescence polarization, 2 h. Potency, µM, for inactives: max response, negative = inhibition, usual class: inhibitors. 0.93% of 400,000 active. AID 504847; also: % is scaled to controls: 0 for no effect and ±100 for the full control effect
Target sequence (P11473 whole entry, looked up): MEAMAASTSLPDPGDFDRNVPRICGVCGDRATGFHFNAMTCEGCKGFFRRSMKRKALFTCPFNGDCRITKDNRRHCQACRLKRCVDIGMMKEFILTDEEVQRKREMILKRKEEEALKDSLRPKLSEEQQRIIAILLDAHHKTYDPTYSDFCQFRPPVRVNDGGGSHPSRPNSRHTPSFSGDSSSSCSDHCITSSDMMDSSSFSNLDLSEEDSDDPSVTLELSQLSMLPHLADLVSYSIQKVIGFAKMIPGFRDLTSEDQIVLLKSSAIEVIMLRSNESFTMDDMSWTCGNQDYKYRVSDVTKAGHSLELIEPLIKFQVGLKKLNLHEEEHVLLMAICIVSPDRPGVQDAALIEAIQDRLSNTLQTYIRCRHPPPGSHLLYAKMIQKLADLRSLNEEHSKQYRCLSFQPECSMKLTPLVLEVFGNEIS
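Compounds are added to VDR with labelled SRC2-3 coactivator peptide and held 2 h at room temperature. Inhibition of the VDR–peptide interaction is then read as a change in fluorescence polarization.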
PLK1 PBD block – PLK1 (human) polo-box domain binding inhibition | AID 720504 | Plk1 PBD binding of FITC phosphopeptide, fluorescence polarization | 2.8% of 360,000 active | Potency, µM, without a hit: max response, negative = inhibition, usual class: inhibitors | P53350; also: series mostly up to about 57 µM; % is scaled to controls: 0 for no effect and ±100 for the full control effect; nearly all actives have a fitted effect of over 65% in size
Tb PFK block – inhibitors of T. brucei phosphofructokinase; O15648; T. brucei PFK, ADP-Glo luminescence; Potency, µM (top dose mostly 57.5 µM), for inactives: at the top dose activity, negative = inhibition, usual class: inhibitors; 0.17% of 330,000 active;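 also: 0% = uninhibited 1x PFK enzyme wells and -100% = no-enzyme wells; nearly all actives have a fitted effect of over 60% in size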
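Activity is normalized to no-enzyme wells (full inhibition) and 1.25 nM enzyme wells (no inhibition). Reaction: 0.5 mM F6P, 0.1 mM ATP, 45 min RT, ADP-Glo luminescence; concentration-response curves fitted and classed by quality.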
The depositor's hits bear a star; ? = inconclusive; / = not tested or not shown; ! = not confirmed by another sample; [ ] = remark or other dose. The list is not random: actives were taken first. Their share in the collection is about 3.1%. Unless noted, calls follow the shape of the dose curve; as a rule, active = well fitted curve in the direction sought with a large enough effect; inconclusive = small, poorly fitted or top-dose-only effect, or another doubt; inactive = no such curve, though single readings can be large; an effect the other way counts as inactive or inconclusive. Potency is read from the fitted curve at half-maximal effect.

SMILES	ASM inhibitor	TDP1 inh	Pin1 inh	VDR inh	PLK1 PBD block	Tb PFK block
O=C(CN1CC[n+]2c(-c3cccs3)csc21)c1ccc(-c2ccccc2)cc1	-1%	5%	-1%	?	-8%	-18%
O=C1/C(=C/c2ccccn2)SC(=S)N1Nc1ncc(C(F)(F)F)cc1Cl	-21%	/	1%	28µM*	?	/
O=C(OCCN1CCOCC1)c1ccccc1	4%	6%	1%	-19%	24µM*	3%
O=C(O)Cn1cc(/C=C/[N+](=O)[O-])c2ccccc21	-2%	-3%	0%	?	-29%	?
COc1ccc2cc[nH]c2c1	2%	5%	-1%	?	21µM*	-8%
CCOC(=O)c1c(-c2ccccc2)oc2ccc(O)c(CN3CCOCC3)c12	-2%	2%	3%	-21%	12µM*	-6%
CC1CCN(c2ccc(S(=O)(=O)N3CCC(C)CC3)cc2N)CC1	-3%	4%	-1%	8%	-7%	-2%
COc1cc(NC(=O)/C=C/c2ccccc2)c(C(=O)O)cc1OC	6%	/	5%	?	17µM*	1%
CC1(C)CC(=O)C2=C(C1)c1c(ccc3ccccc13)NC2c1cc([N+](=O)[O-])cc([N+](=O)[O-])c1O (stereo unspecified)	6%	5%	/	-6%	3.4µM*	?
CCOC(=O)c1sc(=S)n(-c2ccccc2Cl)c1C	0%	3%	-2%	-6%	0%	2%
CCOC(=O)/C(C#N)=C\c1cn(C)c2ccccc12	10%	1%	1%	-15%	-17%	-3%
CCOC(=O)/C(=C\c1ccccc1)C(=O)c1cc(C(C)=O)c(Nc2ccccc2)s1	-7%	-1%	55%	?	1%	-5%
CCCCC(CC)C(=O)Nc1ccc(C)c(O)c1 (stereo unspecified)	-2%	-6%	-2%	?	30µM*	-12%
COc1ccccc1NC(=O)c1cc2cc(Br)ccc2oc1=N	-8%	/	2%	89µM*	-8%	2%
CCN1CCN(CC(=O)N2N=C(c3ccc(OC)cc3)CC2c2ccc(OC)cc2)C(=O)C1=O (stereo unspecified)	-2%	4%	-4%	4%	27µM*	2%
CC(=O)C1=C(c2ccc(F)cc2)N(C(C)=O)n2c(nnc2C2CCCCC2)S1	/	-8%	9%	12%	/	/
Nc1cc(=O)[nH]c(SCC(=O)Nc2cc([N+](=O)[O-])ccc2Cl)n1	0%	7%	8%	-15%	21µM*	-13%
Clc1ccc(OCCn2cnc3ccccc32)cc1	-1%	12%	0%	-22%	3µM*	-3%
COc1cccc(C(=O)NC(c2ccccc2)C2CCCC2)c1 (stereo unspecified)	?	0%	2%	-25%	11µM*	2%
CCCOC(=O)c1c(N)sc(C(=O)OCC)c1C	5%	-1%	-4%	-9%	?	0%
Cc1c(NC(=O)C(C)OC(=O)COc2ccccc2)c(=O)n(-c2ccccc2)n1C (stereo unspecified)	-1%	2%	-4%	-2%	-9%	-3%
N#Cc1ccc(-n2nccc2-c2cnc3n(c2=O)CCS3)cc1	0%	6%	3%	?	27µM*	-1%
CCc1cc2c(cc3c(=O)n(CC(=O)N4CCN(C)CC4)ncn32)s1	3%	1%	2%	?	21µM*	-2%
Cc1ccc(S(=O)(=O)c2cn(C)c3cc(N4CCCC(C)C4)c(F)cc3c2=O)c(C)c1 (stereo unspecified)	/	5%	2%	16%	/	/
CN(Cc1c(C(=O)N/N=C/c2ccc(O)cc2)nnn1-c1nonc1N)C1CCCCC1	-1%	0%	4%	7%	-6%	0%
SMILES	ASM inhibitor	TDP1 inh	Pin1 inh	VDR inh	PLK1 PBD block	Tb PFK block
O=c1cc(-c2ccccc2)n2c(SCc3ccc(Br)cc3)nnc2[nH]1	/	3%	5%	15%	/	/
CC/C=C\C/C=C\C/C=C\CCCCCCCCCCCC(=O)O	/	9%	/	50µM*	/	/
CCc1ccccc1-n1nnc(-c2nsc(NC(=O)c3ccc(C)c(C)c3)n2)c1C	/	5%	30%	14%	/	/
O=C(Nc1ccc2ncccc2c1)c1ccccc1	7%	/	0%	?	8.4µM*	-6%
CCCNC(=O)c1ccc(N2CCC3(CC2)CC(c2ccccc2)=NO3)c(NC(=O)c2ccco2)c1	?	/	?	6%	-4%	0%
COC(=O)c1cnn(-c2ccc(C(=O)Nc3cc(OC)c(OC)c(OC)c3)cc2)c1N	/	1%	-3%	-3%	/	/
NS(=O)(=O)c1ccc(NC(=S)NC2CCCCCC2)cc1	-3%	5%	2%	-12%	19µM*	-25%
CC1(C)CC(=O)C(C(=O)/C=C/c2ccco2)C(=O)C1	-16%	6%	-3%	?	9.5µM*	?
O=C(OCC#CCSc1nnc(-c2cccs2)o1)c1ccc(F)cc1	/	-14%	-7%	/	/	/
CC(C)C[C@H](N)C(=O)N[C@H](C(=O)N[C@H](C(=O)N[C@@H](Cc1ccc(O)cc1)C(=O)N1CCC[C@H]1C(=O)N[C@@H](Cc1c[nH]c2ccccc12)C(=O)N[C@H](C(=O)N[C@@H](CCC(N)=O)C(=O)N[C@@H](CCCN=C(N)N)C(=O)O)[C@@H](C)O)C(C)C)C(C)C	/	-1%	/	7%	/	/
O=C(CC(NS(=O)(=O)c1ccc(Cl)cc1)c1ccco1)NCc1ccco1 (stereo unspecified)	6%	-4%	-8%	-13%	30µM*	0%
COc1ccc(C(=O)N2CC(=O)Nc3ccc(F)cc3C2c2ccc(F)cc2)c(OC)c1 (stereo unspecified)	/	3%	0%	-17%	/	/
C=C1C(=O)CC2=C1[C@](Cc1ccc(F)cc1)(C(=O)OC)N(C(=O)c1ccccc1)C2	/	/	/	/	-12%	/
Cc1ccc(/C=N/NC(=O)c2ccc(-c3ccccc3)cc2)o1	9%	/	0%	-13%	-6%	0%
COc1cc(/C=C/c2ccc3c(Br)cc(Br)c(O)c3n2)ccc1O	-1%	11%	23%	?	24µM*	1%
O=C(Cn1cc(COc2ccc(Br)cc2[N+](=O)[O-])nn1)c1ccc(O)cc1	0%	/	?	-29%	27µM*	/
CCCN1CNc2c(c(=O)[nH]c(=S)n2CCc2ccccc2C)C1	/	-5%	6%	-25%	/	/
Cc1cc2c(s1)c1cnn(Cc3ccc(Cl)c(F)c3)c(=O)c1n2C	/	/	-1%	/	/	/
CCOc1cc(/C=C2/C(=N)N3C(=NC2=O)SN=C3S(=O)(=O)CC)ccc1OC(=O)c1ccco1	?	6%	44%	89µM*	27µM*	-4%
NC(=O)NC(=O)COC(=O)CCCSc1nc2ccccc2s1	-2%	3%	-1%	-1%	21µM*	-3%
O=[N+]([O-])c1cc([N+](=O)[O-])c2oc(-c3ccccc3)c(Br)c2c1O	37%	/	/	-28%	8.4µM*	-1%
